Measured values: PubChem BioAssay (EPA / NIEHS)
“And” between values parts separate entries of the source, which are not always exact repeats. Equal entries are not always repeated. Records with an inconclusive call do not appear. The source made the active and inactive calls. The calls were made as follows: active = hit-call score of the fitted dose curve at least 0.9, where 1 is the maximum; inconclusive = response in the unintended direction; inactive = score below 0.9.

Target: Cellular tumor antigen p53 (Homo sapiens) (UniProt P04637)
Test: TOX21_p53_BLA_p5_ratio: Tox21 HCT-116 p53 Agonism Beta-lactamase Assay, Ratio, Phase 5 (AID 2283599)
In short: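 HCT-116 p53-bla cells (4000/well) plated 5 h, dosed with compound (217-fold DMSO dilution) for 16 h at 37 C; CCF4-AM substrate 2 h at room temperature. Activity is the 460/530 nm emission ratio (405 nm excitation), fitted in gain-of-signal direction versus DMSO.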

Chain of Cellular tumor antigen p53 (Homo sapiens) (P04637 whole entry, looked up): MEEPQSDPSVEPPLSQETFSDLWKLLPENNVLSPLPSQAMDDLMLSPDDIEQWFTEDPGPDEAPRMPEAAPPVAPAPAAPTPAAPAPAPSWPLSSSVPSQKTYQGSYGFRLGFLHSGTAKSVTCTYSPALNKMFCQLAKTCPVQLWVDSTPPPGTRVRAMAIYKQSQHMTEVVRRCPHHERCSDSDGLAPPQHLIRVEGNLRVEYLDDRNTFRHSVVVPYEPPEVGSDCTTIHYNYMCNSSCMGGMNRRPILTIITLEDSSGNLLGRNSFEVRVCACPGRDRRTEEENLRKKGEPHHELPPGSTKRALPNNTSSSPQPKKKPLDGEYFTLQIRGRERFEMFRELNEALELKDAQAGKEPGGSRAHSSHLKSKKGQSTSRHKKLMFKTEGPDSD

Structure (SMILES)	AC50	outcome
CC(C)C[C@H](NC(=O)[C@H](Cc1ccccc1)NC(=O)c1cnccn1)B(O)O	25.2 nM (active) and 15.7 nM (active)	–
C#CCC(Cc1cnc2nc(N)nc(N)c2n1)c1ccc(C(=O)N[C@@H](CCC(=O)O)C(=O)O)cc1 (stereo partly drawn)	1.13 µM (active)	–
NC(N)=NCc1cccc(I)c1	–	inactive
O=C(Oc1cccc2cccnc12)c1ccccc1	–	inactive
O=C(Nc1ccc(Cl)c(Cl)c1)C1CC1	–	inactive
Oc1ccc(N=Nc2ccccc2)cc1	74.7 µM (active)	–
COC(=O)C1=C(C)NC(C)=C(C(=O)OCCN2CCN(C(c3ccccc3)c3ccccc3)CC2)C1c1cccc([N+](=O)[O-])c1 (stereo not drawn)	–	inactive
Cc1c(N(C)CS(=O)(=O)O)c(=O)n(-c2ccccc2)n1C	–	inactive
N#C/C(=C1/SC[C@@H](c2ccc(Cl)cc2Cl)S1)n1ccnc1	–	inactive
C[C@]12C=CC(=O)C=C1[C@@H](F)C[C@@H]1[C@@H]2[C@@H](O)C[C@@]2(C)[C@H]1CC[C@]2(O)C(=O)CO	–	inactive
CCCCCCCCCCCCCC[N+](C)(C)Cc1ccccc1	40.8 µM (active)	–
CN[C@H]1CC[C@@H](c2ccc(Cl)c(Cl)c2)c2ccccc21	–	inactive
O=C1Nc2ccc(Cl)cc2[C@@](C#CC2CC2)(C(F)(F)F)O1	36.7 µM (active)	–
CC(=O)Oc1ccc2c(c1)CC[C@@H]1[C@@H]2CC[C@]2(C)[C@@H](O)CC[C@@H]12	–	inactive
CC(C)C[C@H](NC(=O)[C@H](CCc1ccccc1)NC(=O)CN1CCOCC1)C(=O)N[C@@H](Cc1ccccc1)C(=O)N[C@@H](CC(C)C)C(=O)[C@@]1(C)CO1	0.203 µM (active)	–
CCCCCCCCCCCCCCCCC(C(=O)O)C(O)(CC(=O)O)C(=O)O (stereo not drawn)	38.7 µM (active)	–
COc1cc([C@@H]2c3cc4c(cc3C(O[C@@H]3O[C@@H]5COC(c6cccs6)O[C@H]5[C@H](O)[C@H]3O)C3COC(=O)[C@@H]32)OCO4)cc(OC)c1O (stereo partly drawn)	0.886 µM (active)	–
Cc1cc(-n2c(=O)[nH]c(=O)n(C)c2=O)ccc1Oc1ccc(S(=O)(=O)C(F)(F)F)cc1	–	inactive
NC(=O)n1c(O)c(C(=O)c2cccs2)c2cc(Cl)ccc21	34.4 µM (active)	–
CCC(=C(CC)c1ccc(O)cc1)c1ccc(O)cc1	17.7 µM (active)	–

Structure (SMILES)	AC50	outcome
CCC(C)n1ncn(-c2ccc(N3CCN(c4ccc(OC[C@H]5CO[C@](Cn6cncn6)(c6ccc(Cl)cc6Cl)O5)cc4)CC3)cc2)c1=O (stereo partly drawn)	–	inactive
C#C[C@]1(O)CC[C@H]2[C@@H]3CCc4cc(OC5CCCC5)ccc4[C@H]3CC[C@@]21C	–	inactive
Cc1ccc(/C=N/n2c(-c3ccccc3)csc2=S)cc1	–	inactive
COC(=O)C1=C(C)NC(COC(N)=O)=C(C(=O)OC(C)C)C1c1cccc(Cl)c1Cl (stereo not drawn)	25.5 µM (active)	–
CC(C)(C)CC(C)(C)c1ccc(O)c(Cc2ccc(Cl)cc2Cl)c1	28.1 µM (active)	–
Cc1cc(Nc2ccccc2C(=O)O)ccc1Cl	17.4 µM (active)	–
COC(=O)C1=C(C)NC(C)=C(C(=O)OCC(C)=O)C1c1ccccc1[N+](=O)[O-] (stereo not drawn)	–	inactive
CCOC(=O)COc1ccc2c(=O)cc(-c3ccccc3)oc2c1	–	inactive
NCCCC[C@H](NC(=O)[C@@H]1CCCN1C(=O)[C@@H]1CSSC[C@H](N)C(=O)N[C@@H](Cc2ccc(O)cc2)C(=O)N[C@@H](Cc2ccccc2)C(=O)N[C@@H](CCC(N)=O)C(=O)N[C@@H](CC(N)=O)C(=O)N1)C(=O)NCC(N)=O	–	inactive
COc1cc(C)c(/C=C/C(C)=C/C=C/C(C)=C/C(=O)O)c(C)c1C	36 µM (active)	–
NC(=O)C(=O)NN=Cc1ccc([N+](=O)[O-])o1	37.1 µM (active)	–
C[C@@H](NCCCc1cccc(C(F)(F)F)c1)c1cccc2ccccc12	–	inactive
COCCOC(=O)C1=C(C)NC(C)=C(C(=O)OC/C=C/c2ccccc2)C1c1cccc([N+](=O)[O-])c1 (stereo not drawn)	–	inactive
COc1ccc(C(=O)CC(=O)c2ccc(C(C)(C)C)cc2)cc1	–	inactive
Cc1ccc2c(Cl)cc(Cl)c(O)c2n1	25.9 µM (active)	–
OC[C@]1(O)OC[C@@H](O)[C@H](O)[C@@H]1O	–	inactive
CCN(CC)CCNC(=O)c1c(C)[nH]c(/C=C2\C(=O)Nc3ccc(F)cc32)c1C	–	inactive
CC(C)=CCC1=C(O)c2ccccc2C(=O)C1=O	1.74 µM (active)	–
C=C1C(CCl)(CCl)C2(Cl)C(Cl)C(Cl)C1(Cl)C2(Cl)Cl (stereo not drawn)	68.4 µM (active) and 24.1 µM (active)	–

Tested on: not listed separately
Test: TOX21_p53_BLA_p5_viability: Viability Assessment in the Tox21 HCT-116 p53 Agonism Beta-lactamase Assay, Phase 5 (AID 2283600)
In short: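 Seeded cells (4000/well) settle 5 h before compound addition. Plates then incubate 16 h at 37C, receive FRET substrate for 2 h, and finally CellTiter-Glo, with luminescence measured after a 30 min room-temperature incubation.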

Structure (SMILES)	AC50	outcome
CC(C)C[C@H](NC(=O)[C@H](Cc1ccccc1)NC(=O)c1cnccn1)B(O)O	554 nM (active) and 442 nM (active)	–
C#CCC(Cc1cnc2nc(N)nc(N)c2n1)c1ccc(C(=O)N[C@@H](CCC(=O)O)C(=O)O)cc1 (stereo partly drawn)	0.538 µM (active)	–
NC(N)=NCc1cccc(I)c1	–	inactive
O=C(Oc1cccc2cccnc12)c1ccccc1	–	inactive
O=C(Nc1ccc(Cl)c(Cl)c1)C1CC1	–	inactive
Oc1ccc(N=Nc2ccccc2)cc1	–	inactive
COC(=O)C1=C(C)NC(C)=C(C(=O)OCCN2CCN(C(c3ccccc3)c3ccccc3)CC2)C1c1cccc([N+](=O)[O-])c1 (stereo not drawn)	–	inactive
Cc1c(N(C)CS(=O)(=O)O)c(=O)n(-c2ccccc2)n1C	–	inactive
N#C/C(=C1/SC[C@@H](c2ccc(Cl)cc2Cl)S1)n1ccnc1	–	inactive
C[C@]12C=CC(=O)C=C1[C@@H](F)C[C@@H]1[C@@H]2[C@@H](O)C[C@@]2(C)[C@H]1CC[C@]2(O)C(=O)CO	–	inactive
CCCCCCCCCCCCCC[N+](C)(C)Cc1ccccc1	–	inactive
CN[C@H]1CC[C@@H](c2ccc(Cl)c(Cl)c2)c2ccccc21	–	inactive
O=C1Nc2ccc(Cl)cc2[C@@](C#CC2CC2)(C(F)(F)F)O1	38.3 µM (active)	–
CC(=O)Oc1ccc2c(c1)CC[C@@H]1[C@@H]2CC[C@]2(C)[C@@H](O)CC[C@@H]12	–	inactive
CC(C)C[C@H](NC(=O)[C@H](CCc1ccccc1)NC(=O)CN1CCOCC1)C(=O)N[C@@H](Cc1ccccc1)C(=O)N[C@@H](CC(C)C)C(=O)[C@@]1(C)CO1	1 µM (active)	–
CCCCCCCCCCCCCCCCC(C(=O)O)C(O)(CC(=O)O)C(=O)O (stereo not drawn)	34.3 µM (active)	–
COc1cc([C@@H]2c3cc4c(cc3C(O[C@@H]3O[C@@H]5COC(c6cccs6)O[C@H]5[C@H](O)[C@H]3O)C3COC(=O)[C@@H]32)OCO4)cc(OC)c1O (stereo partly drawn)	–	inactive
Cc1cc(-n2c(=O)[nH]c(=O)n(C)c2=O)ccc1Oc1ccc(S(=O)(=O)C(F)(F)F)cc1	–	inactive
NC(=O)n1c(O)c(C(=O)c2cccs2)c2cc(Cl)ccc21	–	inactive
CCC(=C(CC)c1ccc(O)cc1)c1ccc(O)cc1	–	inactive

Structure (SMILES)	AC50	outcome
CCC(C)n1ncn(-c2ccc(N3CCN(c4ccc(OC[C@H]5CO[C@](Cn6cncn6)(c6ccc(Cl)cc6Cl)O5)cc4)CC3)cc2)c1=O (stereo partly drawn)	–	inactive
C#C[C@]1(O)CC[C@H]2[C@@H]3CCc4cc(OC5CCCC5)ccc4[C@H]3CC[C@@]21C	37.8 µM (active)	–
Cc1ccc(/C=N/n2c(-c3ccccc3)csc2=S)cc1	–	inactive
COC(=O)C1=C(C)NC(COC(N)=O)=C(C(=O)OC(C)C)C1c1cccc(Cl)c1Cl (stereo not drawn)	–	inactive
CC(C)(C)CC(C)(C)c1ccc(O)c(Cc2ccc(Cl)cc2Cl)c1	13.8 µM (active)	–
Cc1cc(Nc2ccccc2C(=O)O)ccc1Cl	–	inactive
COC(=O)C1=C(C)NC(C)=C(C(=O)OCC(C)=O)C1c1ccccc1[N+](=O)[O-] (stereo not drawn)	–	inactive
CCOC(=O)COc1ccc2c(=O)cc(-c3ccccc3)oc2c1	–	inactive
NCCCC[C@H](NC(=O)[C@@H]1CCCN1C(=O)[C@@H]1CSSC[C@H](N)C(=O)N[C@@H](Cc2ccc(O)cc2)C(=O)N[C@@H](Cc2ccccc2)C(=O)N[C@@H](CCC(N)=O)C(=O)N[C@@H](CC(N)=O)C(=O)N1)C(=O)NCC(N)=O	–	inactive
COc1cc(C)c(/C=C/C(C)=C/C=C/C(C)=C/C(=O)O)c(C)c1C	–	inactive
NC(=O)C(=O)NN=Cc1ccc([N+](=O)[O-])o1	–	inactive
C[C@@H](NCCCc1cccc(C(F)(F)F)c1)c1cccc2ccccc12	–	inactive
COCCOC(=O)C1=C(C)NC(C)=C(C(=O)OC/C=C/c2ccccc2)C1c1cccc([N+](=O)[O-])c1 (stereo not drawn)	–	inactive
COc1ccc(C(=O)CC(=O)c2ccc(C(C)(C)C)cc2)cc1	–	inactive
Cc1ccc2c(Cl)cc(Cl)c(O)c2n1	–	inactive
OC[C@]1(O)OC[C@@H](O)[C@H](O)[C@@H]1O	–	inactive
CCN(CC)CCNC(=O)c1c(C)[nH]c(/C=C2\C(=O)Nc3ccc(F)cc32)c1C	–	inactive
CC(C)=CCC1=C(O)c2ccccc2C(=O)C1=O	–	inactive
C=C1C(CCl)(CCl)C2(Cl)C(Cl)C(Cl)C1(Cl)C2(Cl)Cl (stereo not drawn)	45.6 µM (active) and 15.7 µM (active)	–
